This assay has as its target Genome polyprotein (Poliovirus type 1 (strain Mahoney)) (UniProt P03300). The assay can be described thus: inhibitors of poliovirus polymerase RNA elongation – biochemical, fluorescence polarization, total intensity, primary screen (AID 588519). As to z-score: compound at 16.7 µg/mL. Particulars: stronger effect = lower value; for % elongation: compound at 16.7 µg/mL; for z-score: measured here: FP z-score.
Setting [1] is: measured here: total intensity read-out.

The whole screen tested about 150,000 compounds, of which about 1,000 (0.67%) were called active. Rule as the data show it: active = % elongation below about 90%; inactive = the rest, inconclusive results apart. Many of the other results were omitted from the sample, so actives are more common in it than they were.

Sequence of Genome polyprotein (Poliovirus type 1 (strain Mahoney)) (P03300 1749-2209 limits assumed): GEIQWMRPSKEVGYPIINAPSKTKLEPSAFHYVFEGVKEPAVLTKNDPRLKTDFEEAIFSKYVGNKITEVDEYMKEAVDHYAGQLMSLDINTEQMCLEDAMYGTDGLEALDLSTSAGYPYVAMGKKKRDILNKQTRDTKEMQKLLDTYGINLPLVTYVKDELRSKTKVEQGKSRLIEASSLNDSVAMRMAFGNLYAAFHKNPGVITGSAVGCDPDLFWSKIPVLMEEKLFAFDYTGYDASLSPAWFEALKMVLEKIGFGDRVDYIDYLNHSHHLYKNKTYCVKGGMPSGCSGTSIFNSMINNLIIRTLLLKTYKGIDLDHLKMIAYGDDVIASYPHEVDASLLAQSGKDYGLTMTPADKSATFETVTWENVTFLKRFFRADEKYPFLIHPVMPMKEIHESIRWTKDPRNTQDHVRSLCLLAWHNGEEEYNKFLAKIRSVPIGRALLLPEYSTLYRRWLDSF

With `O=C(Nc1ccccc1I)C1CCCO1` (stereo unspecified), the % elongation is 101% (inactive) and the z-score was determined as 0.2. Besides, the % elongation under setting [1] was found to be 100%.

Regarding `N#CC(=C1C(=O)c2ccccc2C1=O)c1nc2ccccc2[nH]1`, the % elongation is 80% (active) and the z-score is -2.3. For the same compound, under setting [1], the % elongation came out at 88%.

For the compound `COC(=O)c1c(NC(=O)c2cccs2)sc2c1C(C(=O)OC)CC2` (stereo unspecified), the % elongation is 99% (inactive) and the z-score was -0.7. For the same compound, the % elongation under setting [1] came to 97%.

Consider `CC(C)(C)NC(=O)C1N(C2CC2)C(=O)C2C(C(=O)NCc3ccccc3)C3C=CC21O3` (stereo unspecified), for which the % elongation was 103% (inactive) and the z-score turned out to be 0.3. Further, the % elongation under setting [1] was 104%.

As for `Nc1ccc(N=C2C(=O)Nc3ccccc32)cc1`, the % elongation was 99% (inactive) and the z-score was -0.4. Also, under setting [1], the % elongation is 100%.

On to `Oc1c(C(c2cccnc2)N2CCOCC2)ccc2cccnc12` (stereo unspecified), for which the % elongation is 85% (inactive) and the z-score worked out at -2.9. Also, the % elongation under setting [1] amounted to 110%.

`CCOC(=O)c1c(NC2=CC(=O)CCC2)sc2c1CCCCC2`: the % elongation is 107% (inactive) and the z-score is 0.6. Further, the % elongation under setting [1] was 112%.

On to `CSc1ccc(/C=N/NC(N)=S)cc1`, for which the % elongation was 98% (inactive) and the z-score was -0.7. For the same compound, the % elongation under setting [1] is 63%.

Take `COc1ccc(O)c(C(=O)c2cnn(C(=O)c3ccc4c(=O)n5c(nc4c3)CCC5)c2)c1`: the % elongation was 104% (inactive) and the z-score was 0.1. For the same compound, the % elongation under setting [1] came out at 108%.

Turning to `CCOC(=O)c1c(NC(=O)Cc2coc3ccc(CC)cc23)sc2c1CCC2`, the % elongation was -3% (active) and the z-score was -8.5. The % elongation under setting [1] came to 25%.

With `COC(=O)CC(N)c1ccc(Cl)cc1` (stereo unspecified), the % elongation is 103% (inactive) and the z-score was 0.2. For the same compound, under setting [1], the % elongation was 106%.

`CC(C)n1c(-c2ccncc2)n[nH]c1=S`: the % elongation was 102% (inactive) and the z-score is 0.7. Besides, the % elongation under setting [1] turned out to be 103%.

With `CC(C)c1ccc(C2CC(=O)N3CN(C4CCCCC4)CSC3=C2C#N)cc1` (stereo unspecified), the % elongation is 81% (active) and the z-score is -3.5. The % elongation under setting [1] was found to be 82%.

In the case of `O=C(c1cccc(Cl)c1)N1CCN(CCc2ccncc2)CC1`, the % elongation is 21% (active) and the z-score was -6.3. Also, the % elongation under setting [1] was 37%.

Turning to `O=C(Nc1ccc(Cl)cc1Cl)C1CC(=O)N(C2CCCCC2)C1` (stereo unspecified), the % elongation was 105% (inactive) and the z-score worked out at 0.2. In addition, under setting [1], the % elongation was 102%.

Consider `Cc1ccc(NC(=O)COc2ccccc2O)cc1C`, for which the % elongation was 103% (inactive) and the z-score is 0.1. The % elongation under setting [1] worked out at 104%.

`CN(C)/N=C/C=C1\CCC/C(=C\C=N\N(C)C)C1=O`: the % elongation was 165% (inactive) and the z-score came to 6.6. The % elongation under setting [1] was 154%.

`C=C(C)CNC(=S)N=Nc1c(O)n(C)c2ccccc12`: the % elongation was 98% (inactive) and the z-score was -0.4. The % elongation under setting [1] is 101%.

As to `Cc1nc2ccccc2nc1OCC(=O)N(C1CCCCC1)C1CCCCC1`, the % elongation was 99% (inactive) and the z-score is -0.3. The % elongation under setting [1] was determined as 97%.

For `COc1cc(C=Nc2c(C)n(C)n(-c3ccccc3)c2=O)ccc1OC(=O)c1ccco1`, the % elongation was 104% (inactive) and the z-score is 0.5. Besides, the % elongation under setting [1] was determined as 102%.

`COc1cc(OC)c(N(C)C(=O)c2ccc3c(=O)n4c(nc3c2)CCCCC4)cc1Cl`: the % elongation was 105% (inactive) and the z-score was determined as 0.9. The % elongation under setting [1] worked out at 109%.

With `CCC(=O)c1cn(CC(=O)N2CCCC2)c2ccccc12`, the % elongation was 107% (inactive) and the z-score amounted to 0.5. Further, under setting [1], the % elongation stood at 109%.

Source of the values: PubChem BioAssay AID588519 (ICCB-Longwood Screening Facility, Harvard Medical School, 2011).
